Source: the supplement of paper PMC8387472

Assays:
Assay in all cases: fraction of edited reads among all mapped reads; higher = more Cas9 editing
Conditions in all cases: mESC; 2uM; 72 h treatment, harvest day 5
[1] = compound: CC(=O)O/N=C1\C(=O)N(Cc2cc(Cl)ccc2Cl)c2ccc(Cl)cc21
[2] = compound: CC(C)(C#N)c1ccc(N2C(=O)OCc3cnc4ccc(-c5cnc6ccccc6c5)cc4c32)cc1
[3] = compound: CCCCOc1c(C(=O)c2c(F)cc(C)cc2F)c[nH]c2nncc1-2
[4] = compound: CCN1CCN(CC(=O)Nc2ccc(-c3cccc4c(=O)cc(N5CCOCC5)oc34)c3sc4ccccc4c23)CC1
[5] = compound: CCc1c2c(nc3ccc(OC(=O)N4CCC(N5CCCCC5)CC4)cc13)-c1cc3c(c(=O)n1C2)COC(=O)[C@]3(O)CC [Irinotecan HCl Trihydrate]
[6] = compound: CCn1c(=O)c(-c2ccc(Cl)cc2Cl)cc2cnc(Nc3ccc(N4CCNCC4)c(F)c3)nc21
[7] = compound: CNc1ccc([N+](=O)[O-])c(Nc2ccc3[nH]ncc3c2)n1
[8] = compound: CO[C@H]1/C=C/O[C@@]2(C)Oc3c(C)c(O)c4c(O)c(c(/C=N/N5CCN(C6CCCC6)CC5)c(O)c4c3C2=O)NC(=O)/C(C)=C\C=C\[C@H](C)[C@H](O)[C@@H](C)[C@@H](O)[C@@H](C)[C@H](OC(C)=O)[C@@H]1C [Rifapentine]
[9] = compound: COc1ccccc1-c1cc(Nc2cccc(CS(N)(=O)=O)c2)ncn1
[10] = compound: C[C@@H]1CN(CC(=O)Nc2ccc3c(c2)Cc2cccc(-c4cc(=O)cc(N5CCOCC5)o4)c2S3)C[C@H](C)O1
[11] = compound: Cc1cc(C)nc(SCC(=O)Nc2ncc(Cc3cccc4ccccc34)s2)n1
[12] = compound: Cc1ccc(C(=O)NCCCCCC(=O)Nc2ccccc2N)cc1
[13] = compound: Cc1cccc(CC(=O)N2CCc3c2ccc(-c2cn(C)c4ncnc(N)c24)c3F)n1
[14] = compound: NC(=O)c1ccc2nc(-c3ccc(Oc4ccc(Cl)cc4)cc3)[nH]c2c1 [Chk 2 inhibitor II (BML-277)]
[15] = compound: Nc1cc(F)ccc1NC(=O)c1ccc(CNC(=O)/C=C/c2cccnc2)cc1 [Tucidinostat (Chidamide)]
[16] = compound: Nc1nc2[nH]cc(CCc3ccc(C(=O)N[C@@H](CCC(=O)O)C(=O)O)cc3)c2c(=O)[nH]1 [Pemetrexed]
[17] = compound: Nc1ncnc2c1c(-c1cnc3[nH]ccc3c1)nn2C1CCCC1
[18] = compound: O=C(c1cccc(Cl)c1F)N1CCN(Cc2cccc(Nc3nccs3)n2)CC1
[19] = compound: O=C1Cc2c([nH]c3ccc(Br)cc23)-c2ccccc2N1 [Kenpaullone]
[20] = compound: O=c1c(-c2ccc(O)cc2)coc2cc(O)cc(O)c12 [Genistein]

| Target | fraction of edited reads among all mapped reads [1] | fraction of edited reads among all mapped reads [2] | fraction of edited reads among all mapped reads [3] | fraction of edited reads among all mapped reads [4] | fraction of edited reads among all mapped reads [5] | fraction of edited reads among all mapped reads [6] | fraction of edited reads among all mapped reads [7] | fraction of edited reads among all mapped reads [8] | fraction of edited reads among all mapped reads [9] | fraction of edited reads among all mapped reads [10] | fraction of edited reads among all mapped reads [11] | fraction of edited reads among all mapped reads [12] | fraction of edited reads among all mapped reads [13] | fraction of edited reads among all mapped reads [14] | fraction of edited reads among all mapped reads [15] | fraction of edited reads among all mapped reads [16] | fraction of edited reads among all mapped reads [17] | fraction of edited reads among all mapped reads [18] | fraction of edited reads among all mapped reads [19] | fraction of edited reads among all mapped reads [20] |
| --- | --- | --- | --- | --- | --- | --- | --- | --- | --- | --- | --- | --- | --- | --- | --- | --- | --- | --- | --- | --- |
| 7.0 (DMSO control at this site: 1-bp insertion 0.128, MH deletion 0.374, edited 0.098) TACTCAACCGAGACCTACGCGAACCGAAATCGTATGCCGGTGCGCAAGCAGGGCTGGCGTC | 0.117 | 0.115 | 0.118 | 0.0615 | 0.161 | 0.0955 | 0.135 | 0.19 | 0.126 | 0.0557 | 0.173 | 0.0971 | 0.138 | 0.128 | 0.1 | 0.1 | 0.096 | 0.0816 | 0.195 | 0.124 |
| 40.0 (DMSO control at this site: 1-bp insertion 0.072, MH deletion 0.192, edited 0.189) GCGAATCAACTGTTCAACAACAGCAGCAGCCACCTGGAGGACTACAGTGGCCTGTCCGTGT | 0.203 | 0.198 | 0.224 | 0.0829 | 0.259 | 0.184 | 0.242 | 0.327 | 0.271 | 0.219 | 0.334 | 0.199 | 0.298 | 0.238 | 0.193 | 0.179 | 0.201 | 0.142 | 0.432 | 0.24 |
| 26.0 (DMSO control at this site: 1-bp insertion 0.518, MH deletion 0.262, edited 0.026) AGGGCGCGCCCCACGCACTCTGCGGCAAGTCCCTCTGCGGCAAGTCCTCGGCCCGGAAGAC | 0.0291 | 0.0255 | 0.0319 | 0.0118 | 0.0344 | 0.0242 | 0.0263 | 0.0398 | 0.0351 | 0.0296 | 0.0413 | 0.0319 | 0.0384 | 0.0384 | 0.0295 | 0.0225 | 0.0266 | 0.0221 | 0.0413 | 0.0338 |
| 20.0 (DMSO control at this site: 1-bp insertion 0.349, MH deletion 0.138, edited 0.084) TACAGGTGTAGACTGGTTACGTGGCTGCGGAATTGACTGGTTACGTGGCTGCGGAATTTTG | 0.0924 | 0.0867 | 0.0976 | 0.0384 | 0.115 | 0.0929 | 0.1 | 0.133 | 0.147 | 0.103 | 0.152 | 0.0728 | 0.111 | 0.106 | 0.0826 | 0.0835 | 0.117 | 0.0574 | 0.232 | 0.125 |
